The values below come from PubChem BioAssay (NCATS).

Records with an inconclusive call do not appear. Unmarked numbers belong to inactive results. The source made the active and inactive calls. Calls come from the whole dose curve; as a rule, active = well fitted inhibition curve with a large enough effect; inconclusive = small, poorly fitted or top-dose-only effect, or effect the other way; inactive = flat fitted curve, though single readings scatter.

This test in a line: qHTS for Inhibitors of Plasmodium falciparum (CP250) proliferation (AID 504320).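 Note: plate controls were DMSO vehicle for no effect and 0.29 µM artemisinin control for full effect.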 To be noted: P. falciparum CP250 in erythrocytes, SYBR Green DNA, 72 h; series mostly up to 6.7 µM; activity change, negative = inhibition: at the top concentration. Summed up: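 Erythrocytes infected with P. falciparum line (0.3% parasitemia, 2.5% hematocrit final) incubated with compounds 72 h at 37 °C, 5% CO2; SYBR Green lysis buffer added, fluorescence read next day. Normalized to 0.29 uM artemisinin and DMSO.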
In general terms: Quantitative high-throughput screening tests each substance at several concentrations.
In the case of `COC(=O)N[C@@H](c1cccc(C)c1)[C@]1(C(C)=O)CCCC1=O`, the “activity change, negative = inhibition” value is 2.12%.

For `CCN1C(=O)N[C@@H](c2ccco2)C(C(C)=O)=C1C`, the “activity change, negative = inhibition” value was 0.505%.

Turning to `CCOC(=O)CN1C(=O)N[C@@H](c2ccco2)C(C(=O)OC)=C1C`, the “activity change, negative = inhibition” value is -0.358%.

Regarding `COCCN1C(=O)N(C)[C@@H](c2ccccc2)C(C(C)=O)=C1C`, the “activity change, negative = inhibition” value was 1.27%.

Consider `COC(=O)C1=C(C(=O)OC)[C@@H]2N(Cc3ccccc3)c3ccccc3[C@@]23C[C@@H](C(=O)OC)N(C(=O)C2CCC2)C3=N1`, for which the “activity change, negative = inhibition” value was 2.57%.

Consider `CC1(OC(=O)CCc2ccccc2)C(=O)C=C2C=C(c3ccc(C#N)cc3)N(C3CCCCC3)C=C2C1=O` (centres undefined), for which the “activity change, negative = inhibition” value was 0.556%.

As to `COC/C=C/C1=CC2=CC(=O)C(C)(OC(=O)c3cnc4ccccc4n3)C(=O)C2=CN1c1ccc(CO)cc1` (centres undefined), the “activity change, negative = inhibition” value was -0.552%.

On to `CCN1C(=O)N[C@@H](CCc2ccccc2)C(C(C)=O)=C1C`, for which the “activity change, negative = inhibition” value is -1.74%.

Take `CCOC(=O)C=CCCCC=CC(=O)c1ccccc1`: the “activity change, negative = inhibition” value is -0.0754%.

Turning to `COC(=O)C1=C(C(=O)OC)[C@@H]2Nc3ccccc3[C@@]23C[C@@H](C(=O)OC)N(C(=O)NC2CCCC2)C3=N1`, the “activity change, negative = inhibition” value is 2.05%.

For the molecule `COC/C=C/C1=CC2=CC(=O)C(C)(OC(=O)c3cnc4ccccc4n3)C(=O)C2=CN1CCc1c[nH]c2ccccc12` (centres undefined), the “activity change, negative = inhibition” value was 4.29%.

In the case of `COC(=O)CCCC1=CC2=C(c3ccccc3)C(=O)C(C)(OC(=O)C3CCCC3)C(=O)C2=CN1CCc1ccccn1` (centres undefined), the Potency entry was “inactive”.

Take `CCCCC1=CC2=CC(=O)C(C)(OC(=O)CC)C(=O)C2=CN1C(CO)CO` (centres undefined): the “activity change, negative = inhibition” value was -0.912%.

Consider `CCN(CC)CCCN1C=C2C(=O)C(C)(OC(=O)CCC(=O)OC)C(=O)C=C2C=C1C1CC1` (centres undefined), for which the “activity change, negative = inhibition” value was -2.19%.

Turning to `CCN1C(=O)N[C@@H](c2ccccc2)C(C(=O)OC)=C1C`, the “activity change, negative = inhibition” value is 1.54%.

Turning to `COC(=O)C1=C(C(=O)OC)[C@@H]2N(Cc3ccccc3)c3ccccc3[C@@]23C[C@@H](C(=O)OC)N(C(C)=O)C3=N1`, the “activity change, negative = inhibition” value is 1.36%.

On to `CCOC(=O)CN1C(=O)N[C@@H](c2ccco2)C(C(C)=O)=C1C`, for which the “activity change, negative = inhibition” value is 3.81%.

As to `COC(=O)[C@@H]1[C@H](CCc2ccccc2)NC(=O)N(Cc2ccccc2)[C@@H]1C`, the “activity change, negative = inhibition” value is 4.68%.

As to `COC(=O)C1=C(C(=O)OC)[C@@H]2N(C)c3ccc(OC)cc3[C@@]23C[C@@H](C(=O)OC)N(C(=O)C2CCC2)C3=N1`, the “activity change, negative = inhibition” value is -4.18%.

In the case of `COCC(=O)N1CCc2nc(-c3ccc(OC)cc3C)c3c(c2C1)CO[C@@H](c1ccccc1)C3`, the “activity change, negative = inhibition” value was -0.621%.

On to `COC(=O)C1=C(C(=O)OC)[C@@H]2N(C)c3ccccc3[C@@]23C[C@@H](C(=O)OC)N(C(=O)CC(C)C)C3=N1`, for which the “activity change, negative = inhibition” value is 3.01%.

`COC(=O)C1=C(C)N(Cc2ccccc2)C(=O)N[C@H]1c1ccco1`: the “activity change, negative = inhibition” value is 2.75%.

As for `COC(=O)CCC(=O)OC1(C)C(=O)C=C2C=C(C3CC3)N(Cc3ccccc3)C=C2C1=O` (centres undefined), the “activity change, negative = inhibition” value was 1.62%.

As for `COC/C=C/C1=CC2=CC(=O)C(C)(OC(=O)c3cnc4ccccc4n3)C(=O)C2=CN1CCc1ccccn1` (centres undefined), the “activity change, negative = inhibition” value was 0.975%.

On to `COC(=O)C1=C(C)N(Cc2ccccc2)C(=O)NC1c1ccco1` (centres undefined), for which the “activity change, negative = inhibition” value is 0.494%.

As for `CC(=O)[C@@H]1[C@@H](C)N(Cc2ccccc2)C(=O)N[C@H]1c1cccc(C(F)(F)F)c1`, the Potency result is “inactive”.

As for `COC(=O)C1=C(C(=O)OC)[C@@H]2Nc3ccccc3[C@@]23C[C@@H](C(=O)OC)N(S(=O)(=O)c2ccc(C)cc2)C3=N1`, the “activity change, negative = inhibition” value was 4.23%.

Turning to `CC1(OC(=O)CCc2ccccc2)C(=O)C=C2C=C(c3ccc(C#N)cc3)N(CCN3CCOCC3)C=C2C1=O` (centres undefined), the “activity change, negative = inhibition” value is -1.12%.

In the case of `CCOC(=O)CN1C(=O)N[C@@H](c2ccccc2)[C@H](C(=O)OC)[C@H]1C`, the “activity change, negative = inhibition” value was 5.78%.

On to `CCCCC1=CC2=C(c3ccco3)C(=O)C(C)(OC(=O)c3ccc(OC)cc3)C(=O)C2=CN1c1ccccc1` (centres undefined), for which the Potency entry is “inactive”.

On to `C=CC1=C2C=C(C3CC3)N(CCCN(CC)CC)C=C2C(=O)C(C)(OC(=O)c2ccco2)C1=O` (centres undefined), for which the “activity change, negative = inhibition” value is 1.24%.

As for `CCOC(=O)CN1C(=O)N[C@@H](c2cccc(F)c2)C(C(=O)OC)=C1C`, the “activity change, negative = inhibition” value was 3.37%.

In the case of `CCOC(=O)NN=C1C[C@@H](O)[C@@H](O)[C@@H]2[C@H]3C(=O)N([C@@H](C)c4ccccc4)C(=O)[C@@H]3CC[C@@H]12`, the “activity change, negative = inhibition” value is -1.3%.

Regarding `COC(=O)C1=C(C)N(Cc2ccccc2)C(=O)N[C@H]1CCc1ccccc1`, the “activity change, negative = inhibition” value was 5.54%.

As for `COC(=O)C1=C(C(=O)OC)[C@@H]2N(C)c3ccccc3[C@@]23C[C@@H](C(=O)OC)N(S(=O)(=O)c2ccc(C#N)cc2)C3=N1`, the “activity change, negative = inhibition” value is 8.13%.

`COC(=O)C1=C(C(=O)OC)[C@@H]2N(C)c3ccccc3[C@@]23C[C@@H](CO)N=C3N1`: the “activity change, negative = inhibition” value was 7.84%.

Regarding `C[C@H]1Cc2c(-c3ccccc3)nc3c(c2CO1)CN(S(=O)(=O)c1ccc(C#N)cc1)CC3`, the “activity change, negative = inhibition” value is 6.87%.

Take `COC/C=C/C1=CC2=CC(=O)C(C)(OC(=O)c3cnc4ccccc4n3)C(=O)C2=CN1CCN1CCOCC1` (centres undefined): the “activity change, negative = inhibition” value is -0.788%.

For `COc1ccc(N2C=C3C(=O)C(C)(OC(=O)CCc4ccccc4)C(=O)C=C3C=C2c2ccc(C#N)cc2)cc1` (centres undefined), the “activity change, negative = inhibition” value was -0.74%.
